Activity calls are given as the source filed them. The calls were made as follows: active = hit-call score of the fitted dose curve at least 0.9, where 1 is the maximum; inactive = score below 0.9.

A short description of experiment [1]: ATG_DR4_LXR_CIS: Attagene CIS-FACTORIAL HepG2 Assay for human Liver X Receptor (LXR), DR4 submotif (AID 2282929). As to conditions: HepG2 Attagene DR4 cis-reporter, mRNA transcription; AC50: actives raise or lower the signal unless noted; outcome: actives raise or lower the signal unless noted. The method, boiled down: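 HepG2 cells transiently transfected with cis-promoter-driven multiplexed reporter units (DR4 element) were dosed for 24 h. Reporter mRNA was quantified by RT-PCR, fluorescent primer extension, HpaI digestion and capillary electrophoresis; bidirectional fitting versus DMSO baseline.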

Experiment [2] addresses Aryl hydrocarbon receptor (Homo sapiens) (UniProt P35869). In words: ATG_Ahr_CIS: Attagene CIS-FACTORIAL HepG2 Assay for human Aryl Hydrocarbon Receptor (Ahr) (AID 2282930). As to conditions: HepG2 AhR cis-factorial reporter transcription; actives raise or lower the signal. In a few lines: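 HepG2 cells transiently transfected with cis-element-driven multiplexed reporter transcription units; endogenous transcription factor activity measured as reporter mRNA 24 h after dosing. RT-PCR, 6-FAM labelling, HpaI digestion, capillary electrophoresis; bidirectional fitting versus DMSO baseline.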

Experiment [3] in a line: ATG_AP_1_CIS: Attagene CIS-FACTORIAL HepG2 Assay for human Activator Protein 1 (AP-1) (AID 2282931). As to conditions: HepG2 Attagene cis-factorial AP-1 reporter mRNA; actives raise or lower the signal. The method, boiled down:
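HepG2 cells transiently transfected with cis-element-driven multiplex reporter units; 24 h compound exposure. Reporter mRNA quantified by RT-PCR, FAM-labelled fragments resolved by capillary electrophoresis; bidirectional fit versus DMSO baseline.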

The nature of experiment [4]: ATG_AP_2_CIS: Attagene CIS-FACTORIAL HepG2 Assay for human Activator Protein 2 (AP-2) (AID 2282932). The conditions noted are these: HepG2 AP-2 cis-reporter, Attagene transcription factor profiling; AC50: actives raise or lower the signal unless noted; outcome: actives raise or lower the signal unless noted. The method, boiled down: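 Cells (HepG2) transfected with promoter-driven reporter constructs, treated 24 h. Total RNA reverse-transcribed, reporter cDNA PCR-amplified, FAM-labelled by primer extension, digested, resolved by capillary electrophoresis. Activity fitted both directions versus DMSO.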

Experiment [5] in a line: ATG_BRE_CIS: Attagene CIS-FACTORIAL HepG2 Assay for human Bone Morphogenetic Protein (BMP) Response Element (BRE) (AID 2282933). The conditions noted are these: HepG2 BMP response element reporter, Attagene transcription factor profiling; actives raise or lower the signal. In a few lines: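 Fluorescence-labelled reporter cDNA fragments, separated by capillary electrophoresis, gave the signal for this component of a 52-readout multiplex. HepG2 cells were transfected, exposed to chemicals for 24 h, and compared with DMSO using bidirectional fitting.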

Experiment [6] addresses Retinoic acid receptor alpha (Homo sapiens) (UniProt P10276). Briefly: ATG_DR5_RAR_CIS: Attagene CIS-FACTORIAL HepG2 Assay for human Retinoic Acid Receptor Alpha (RARE), DR5 submotif (AID 2282934). The conditions noted are these: HepG2 Attagene cis-factorial RARE DR5 reporter, mRNA; actives raise or lower the signal. The method, boiled down: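 HepG2 cells transiently transfected with multiplexed reporter units under cis (DR5 RARE) promoters, so endogenous transcription factor activity is measured. After 24 h compound exposure, reporter mRNA is quantified by RT-PCR with fluorescent labelling and capillary electrophoresis; bidirectional fitting versus DMSO.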

The target in experiment [7] is Transcription factor E2F1 (Homo sapiens) (UniProt Q01094). In words: ATG_E2F_CIS: Attagene CIS-FACTORIAL HepG2 Assay for human E2F Transcription Factor 1 (AID 2282935). The conditions noted are these: HepG2 Attagene cis-reporter, E2F reporter RNA transcripts; actives raise or lower the signal. In a few lines: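 First, HepG2 cells were transfected with reporter transcription units. Next, they were dosed for 24 h. Then RNA was isolated, converted to cDNA, PCR-amplified, FAM-labeled, HpaI-digested and analyzed by capillary electrophoresis.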

Experiment [8] can be described thus: ATG_E_Box_CIS: Attagene CIS-FACTORIAL HepG2 Assay for human Enhancer Box (E-box) (AID 2282936). As to conditions: HepG2 E-box cis-reporter transcription, actives raise or lower the signal. In a few lines: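 Endogenous transcription factor activity was sensed in human HepG2 liver cells through transfected cis-promoter reporter units. After 24 h of dosing, total RNA was reverse-transcribed and reporter cDNA resolved by capillary electrophoresis.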

Experiment [9] in a line: ATG_M_61_CIS: Attagene CIS-FACTORIAL HepG2 Assay for M61 Transcription Factor (Internal Marker) (AID 2282937). As to conditions: HepG2 Attagene CIS-FACTORIAL M61 internal marker reporter; actives raise or lower the signal. In a few lines: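 HepG2 cells transiently transfected with cis-element-driven multiple reporter transcription units, dosed for 24 h. Reporter mRNA measured by RT-PCR, 6-FAM primer-extension labelling, HpaI digestion and capillary electrophoresis; bidirectional fit versus DMSO baseline.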

A short description of experiment [10]: ATG_EGR_CIS: Attagene CIS-FACTORIAL HepG2 Assay for human Early Growth Response 1 (EGR1) (AID 2282938). The conditions noted are these: HepG2 Attagene CIS-FACTORIAL EGR reporter mRNA; actives raise or lower the signal. The method, boiled down:
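HepG2 cells transiently transfected with cis-promoter-driven multiplexed reporter transcription units; reporter mRNA measured 24 h after compound dosing by RT-PCR, 6-FAM primer extension, HpaI digestion and capillary electrophoresis. Bidirectional fit versus DMSO baseline.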

Experiment [11] in a line: ATG_ERE_CIS: Attagene CIS-FACTORIAL HepG2 Assay for Estrogen Response Element (ERE) (AID 2282940). The conditions noted are these: HepG2 ERE cis-reporter, Attagene RNA transcript; actives raise or lower the signal. The method, boiled down: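 After a 24 h chemical treatment, RNA from reporter-transfected HepG2 cells is reverse-transcribed, PCR-amplified and fluorescently labelled. Fragments separated by capillary electrophoresis give reporter signal; DMSO serves as negative control.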

Experiment [12] in a line: ATG_Ets_CIS: Attagene CIS-FACTORIAL HepG2 Assay for human Erythroblast Transformation Specific (ETS) (AID 2282941). The conditions noted are these: HepG2 ETS cis-reporter transcription; AC50: actives raise or lower the signal unless noted; outcome: actives raise or lower the signal unless noted. In a few lines: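 RT-PCR/capillary electrophoresis fluorescence read-out of reporter mRNA; HepG2 transient multi-reporter transfection; 24 h compound exposure; gain or loss of signal fitted bidirectionally relative to DMSO.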

Experiment [13] can be described thus: ATG_FoxO_CIS: Attagene CIS-FACTORIAL HepG2 Assay for human Forkhead box O (FoxO) (AID 2282943). The conditions noted are these: HepG2 Attagene cis-reporter, FoxO element, mRNA; actives raise or lower the signal. The method, boiled down:
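HepG2 cells transiently transfected with cis-promoter-driven multiple reporter transcription units; 24 h after chemical dosing, reporter mRNA quantified by RT-PCR, fluorescent primer extension, HpaI digestion and capillary electrophoresis. Bidirectional fitting versus DMSO baseline.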

Experiment [14] is described as follows: ATG_GATA_CIS: Attagene CIS-FACTORIAL HepG2 Assay for human GATA Binding Protein (AID 2282944). As to conditions: HepG2 GATA cis-element reporter, Attagene multiplex mRNA; actives raise or lower the signal. The method, boiled down:
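Cells: HepG2, transiently transfected with cis-regulated reporter transcription units. Exposure: 24 h. Detection: RT-PCR plus capillary electrophoresis of FAM-labeled fragments. Analysis: bidirectional, DMSO as baseline.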

The nature of experiment [15]: ATG_GLI_CIS: Attagene CIS-FACTORIAL HepG2 Assay for human Zinc Finger Protein GLI1 (AID 2282945). The conditions noted are these: HepG2, Attagene cis-factorial reporter mRNA, GLI element; actives raise or lower the signal. The method, boiled down:
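HepG2 cells transiently transfected with cis-promoter multiplexed reporter units report endogenous transcription factor activity. After 24 h chemical exposure, reporter mRNA was quantified by RT-PCR, 6-FAM labelling, HpaI digestion and capillary electrophoresis, with bidirectional fitting against DMSO.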

Experiment [16] deals with Bile acid receptor (Homo sapiens) (UniProt Q96RI1). Briefly: ATG_IR1_CIS: Attagene CIS-FACTORIAL HepG2 Assay for human Nuclear Receptor Subfamily 1 Group H Member 4 (NR1H4), IR1 submotif (AID 2282946). As to conditions: IR1 reporter transcription, actives raise or lower the signal. In a few lines:
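Readout: reporter transcript levels by RT-PCR with fluorescent capillary electrophoresis, from HepG2 cells transiently transfected with multiplexed cis-regulated reporters and dosed 24 h. Gain- or loss-of-signal fitted versus DMSO negative control.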

Experiment [17] can be described thus: ATG_GRE_CIS: Attagene CIS-FACTORIAL HepG2 Assay for human Glucocorticoid Response Elements (GRE) (AID 2282947). The conditions noted are these: HepG2 GRE cis-reporter, Attagene multiplex mRNA; AC50: actives raise or lower the signal unless noted; outcome: actives raise or lower the signal unless noted. In a few lines:
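Cells (HepG2) bearing transfected cis-promoter reporter transcription units were treated with chemical for 24 hours. Reporter mRNA was measured via RT-PCR with capillary electrophoresis, and activity was fitted in both directions relative to DMSO.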

A short description of experiment [18]: ATG_ISRE_CIS: Attagene CIS-FACTORIAL HepG2 Assay for human Interferon Regulatory Factor 1 (IRF1) binding to an Interferon-Stimulated Response Element (ISRE) (AID 2282948). As to conditions: HepG2 ISRE cis-reporter (Attagene), mRNA transcription readout; actives raise or lower the signal. The method, boiled down: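 Read-out: fluorescent RT-PCR products resolved by capillary electrophoresis, reporting endogenous transcription factor activity via ISRE-driven reporter mRNA in transfected HepG2 cells dosed for 24 h; gain or loss fitted relative to DMSO.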

A short description of experiment [19]: ATG_M_19_CIS: Attagene CIS-FACTORIAL HepG2 Assay for M19 Transcription Factor (Internal Marker) (AID 2282939). The conditions noted are these: HepG2 Attagene CIS-FACTORIAL M19 internal marker reporter; actives raise or lower the signal. In a few lines:
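HepG2, MRTU transient transfection, 24 h dosing. Total RNA → RT-PCR → 6-FAM primer extension → HpaI digest → CE fluorescence. Bidirectional curve fit, DMSO negative control.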

For experiment [20], the target named is Hepatocyte nuclear factor 3-beta (Homo sapiens) (UniProt Q9Y261). Briefly: ATG_FoxA2_CIS: Attagene CIS-FACTORIAL HepG2 Assay for human Forkhead box A2 (FOXA2) (AID 2282942). As to conditions: HepG2 cis-reporter transcription factor activity, 24 h; actives raise or lower the signal. The method, boiled down:
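HepG2 cells transiently transfected with multiple cis-regulated reporter transcription units, dosed for 24 h. Reporter mRNA measured by RT-PCR, 6-FAM labelling, HpaI digestion and capillary electrophoresis; bidirectional fitting against DMSO baseline.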

Sequence of Retinoic acid receptor alpha (Homo sapiens) (P10276 whole entry, looked up): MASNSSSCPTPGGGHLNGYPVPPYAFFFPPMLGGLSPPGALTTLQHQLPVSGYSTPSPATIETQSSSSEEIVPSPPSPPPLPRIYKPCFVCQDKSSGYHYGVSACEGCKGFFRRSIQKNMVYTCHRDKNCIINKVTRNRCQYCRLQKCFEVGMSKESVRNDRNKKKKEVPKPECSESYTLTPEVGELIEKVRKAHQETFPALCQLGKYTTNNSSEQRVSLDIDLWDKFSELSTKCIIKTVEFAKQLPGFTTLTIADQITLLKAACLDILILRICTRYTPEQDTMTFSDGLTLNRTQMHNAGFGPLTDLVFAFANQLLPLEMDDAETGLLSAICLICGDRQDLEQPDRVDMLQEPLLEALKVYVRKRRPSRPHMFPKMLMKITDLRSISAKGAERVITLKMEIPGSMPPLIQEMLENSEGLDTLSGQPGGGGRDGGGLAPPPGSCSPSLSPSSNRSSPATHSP
Sequence of Aryl hydrocarbon receptor (Homo sapiens) (P35869 whole entry, looked up): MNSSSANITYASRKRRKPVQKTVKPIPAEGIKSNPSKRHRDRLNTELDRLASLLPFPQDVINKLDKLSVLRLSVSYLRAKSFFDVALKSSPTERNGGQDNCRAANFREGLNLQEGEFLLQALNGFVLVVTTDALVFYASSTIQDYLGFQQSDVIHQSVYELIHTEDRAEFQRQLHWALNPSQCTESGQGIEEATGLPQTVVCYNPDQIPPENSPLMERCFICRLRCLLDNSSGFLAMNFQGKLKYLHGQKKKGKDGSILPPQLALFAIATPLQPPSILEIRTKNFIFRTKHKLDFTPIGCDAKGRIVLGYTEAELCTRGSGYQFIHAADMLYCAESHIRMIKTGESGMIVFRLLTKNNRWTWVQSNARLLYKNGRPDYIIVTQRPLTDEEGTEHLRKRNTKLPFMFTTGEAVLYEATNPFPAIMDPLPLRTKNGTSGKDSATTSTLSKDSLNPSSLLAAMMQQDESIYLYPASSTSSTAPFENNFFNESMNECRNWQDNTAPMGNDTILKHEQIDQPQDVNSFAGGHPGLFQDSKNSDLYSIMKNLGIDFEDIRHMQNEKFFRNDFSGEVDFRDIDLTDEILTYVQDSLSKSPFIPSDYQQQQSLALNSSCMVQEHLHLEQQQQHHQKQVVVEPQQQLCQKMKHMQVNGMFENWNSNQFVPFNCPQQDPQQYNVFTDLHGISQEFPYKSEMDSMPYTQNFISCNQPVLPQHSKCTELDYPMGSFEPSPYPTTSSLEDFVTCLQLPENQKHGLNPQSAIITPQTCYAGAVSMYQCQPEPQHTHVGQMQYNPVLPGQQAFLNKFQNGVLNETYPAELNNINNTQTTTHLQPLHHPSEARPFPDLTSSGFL
Sequence of Hepatocyte nuclear factor 3-beta (Homo sapiens) (Q9Y261 whole entry, looked up): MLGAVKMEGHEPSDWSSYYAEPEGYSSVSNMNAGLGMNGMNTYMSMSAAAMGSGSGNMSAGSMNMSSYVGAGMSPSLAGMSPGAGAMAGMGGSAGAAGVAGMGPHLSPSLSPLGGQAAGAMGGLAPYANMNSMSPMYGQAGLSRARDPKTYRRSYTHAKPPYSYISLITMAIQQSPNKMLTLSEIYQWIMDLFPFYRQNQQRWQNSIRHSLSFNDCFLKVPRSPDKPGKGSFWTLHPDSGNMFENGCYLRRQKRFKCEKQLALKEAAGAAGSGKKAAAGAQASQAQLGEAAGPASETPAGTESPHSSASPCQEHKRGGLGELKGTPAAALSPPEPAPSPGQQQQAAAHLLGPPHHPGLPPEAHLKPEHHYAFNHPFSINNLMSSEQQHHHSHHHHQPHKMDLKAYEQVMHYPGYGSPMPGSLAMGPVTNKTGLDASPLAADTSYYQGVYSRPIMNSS
Sequence of Transcription factor E2F1 (Homo sapiens) (Q01094 whole entry, looked up): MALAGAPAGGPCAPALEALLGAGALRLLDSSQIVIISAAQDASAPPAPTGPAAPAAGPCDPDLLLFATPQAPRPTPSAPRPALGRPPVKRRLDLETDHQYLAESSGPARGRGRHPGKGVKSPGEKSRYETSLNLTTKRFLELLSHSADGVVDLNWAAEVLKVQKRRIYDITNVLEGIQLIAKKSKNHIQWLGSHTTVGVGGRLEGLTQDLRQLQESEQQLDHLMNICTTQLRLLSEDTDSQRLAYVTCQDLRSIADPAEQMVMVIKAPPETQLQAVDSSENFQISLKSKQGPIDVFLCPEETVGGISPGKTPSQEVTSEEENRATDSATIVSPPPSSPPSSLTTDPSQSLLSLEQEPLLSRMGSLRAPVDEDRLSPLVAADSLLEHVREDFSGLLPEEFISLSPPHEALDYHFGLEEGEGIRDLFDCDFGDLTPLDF
Sequence of Bile acid receptor (Homo sapiens) (Q96RI1 whole entry, looked up): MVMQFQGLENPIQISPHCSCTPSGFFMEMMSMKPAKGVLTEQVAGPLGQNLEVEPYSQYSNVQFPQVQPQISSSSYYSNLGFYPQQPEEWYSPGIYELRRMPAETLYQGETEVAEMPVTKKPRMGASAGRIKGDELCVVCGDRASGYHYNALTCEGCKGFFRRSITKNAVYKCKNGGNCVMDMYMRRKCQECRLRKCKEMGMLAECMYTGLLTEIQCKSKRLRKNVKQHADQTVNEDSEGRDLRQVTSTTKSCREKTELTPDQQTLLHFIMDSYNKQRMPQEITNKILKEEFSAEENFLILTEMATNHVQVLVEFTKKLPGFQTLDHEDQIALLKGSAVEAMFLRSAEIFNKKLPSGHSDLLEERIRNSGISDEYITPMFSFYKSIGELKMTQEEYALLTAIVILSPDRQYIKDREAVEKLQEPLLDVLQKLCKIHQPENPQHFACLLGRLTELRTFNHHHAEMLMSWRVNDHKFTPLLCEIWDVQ

Turning to `CCOC(OCC)C(=O)c1ccccc1`, the outcome in experiment [1], in experiment [2], in experiment [3], in [4], in [5] and in [6] was inactive. Moreover, the outcome in [7], in [8], in experiment [9], in [10], in experiment [12] and in experiment [13] was inactive. Moreover, the call in experiment [14], in [15], in experiment [16], in [17] and in [18] was inactive. Further, in experiment [11], the AC50 is 77600 nM (active).

With `Nc1ccn([C@@H]2O[C@H](CO)[C@@H](O)C2O)c(=O)n1` (stereo partly specified), the result in experiment [1], in [2], in experiment [3], in experiment [4], in [5] and in [6] was inactive. Moreover, the outcome in experiment [7], in experiment [8], in experiment [9], in experiment [10], in experiment [11] and in [12] was inactive. For the same compound, the call in experiment [13], in [14], in experiment [15], in experiment [17] and in experiment [18] was inactive.

For `O=C(c1ccccc1)c1ccccc1`, the compound was classed as inactive in [1], in experiment [2], in experiment [3], in [4], in experiment [5] and in experiment [6]. Moreover, the compound was called inactive in [7], in [8], in [9], in experiment [10], in experiment [19] and in experiment [12]. The outcome in experiment [20], in experiment [13], in experiment [14], in [15] and in experiment [18] was inactive.

`O=C(Nc1cccc([N+](=O)[O-])c1)c1cc2ccccc2cc1O`: the result in [1], in [4], in [6], in [8], in experiment [9] and in [10] was inactive. Also, the result in [12], in [20], in experiment [13], in experiment [14], in [15] and in experiment [16] was inactive. Besides, the outcome in experiment [17] and in experiment [18] was inactive. The AC50 in [2] was 411 nM (active); in [3] it was 2310 nM (active); in experiment [5], 1170 nM (active); in experiment [7], 2350 nM (active); in [11], 3320 nM (active).
